From PubChem BioAssay (NCATS)
Records with an inconclusive call do not appear. Where a call stands in place of a potency, no number is given. A number with no mark means an inactive call. The source made the active and inactive calls. The call rests on the fitted dose curve; in most records, active means well fitted inhibition curve with a large enough effect; inconclusive means small, poorly fitted or top-dose-only effect; inactive means no such curve, though single readings can be large or run the other way.

target: Protein phosphatase 1D (Homo sapiens) (UniProt O15297); test: RapidFire Mass Spectrometry qHTS Assay for Modulators of WT P53-Induced Phosphatase 1 (WIP1) (AID 1347424); conditions: WIP1 dephosphorylation of phosphopeptide, RapidFire MS; series mostly up to 63 µM;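 further: amount of dephosphorylated VEPPL-S-QETFS peptide product formed by WIP1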
Method in brief: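 WIP1 (10 nM final) was preincubated 1 h at room temperature with compounds in Tris-HCl pH 7.5, 30 mM MgCl2, TCEP, EGTA, BSA; 2 uM VEPPL-pS-QETFS phosphopeptide was added for 5 min, quenched with formic acid, and dephosphorylated product quantified by RapidFire MS.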

Chain of Protein phosphatase 1D (Homo sapiens) (O15297 whole entry, looked up): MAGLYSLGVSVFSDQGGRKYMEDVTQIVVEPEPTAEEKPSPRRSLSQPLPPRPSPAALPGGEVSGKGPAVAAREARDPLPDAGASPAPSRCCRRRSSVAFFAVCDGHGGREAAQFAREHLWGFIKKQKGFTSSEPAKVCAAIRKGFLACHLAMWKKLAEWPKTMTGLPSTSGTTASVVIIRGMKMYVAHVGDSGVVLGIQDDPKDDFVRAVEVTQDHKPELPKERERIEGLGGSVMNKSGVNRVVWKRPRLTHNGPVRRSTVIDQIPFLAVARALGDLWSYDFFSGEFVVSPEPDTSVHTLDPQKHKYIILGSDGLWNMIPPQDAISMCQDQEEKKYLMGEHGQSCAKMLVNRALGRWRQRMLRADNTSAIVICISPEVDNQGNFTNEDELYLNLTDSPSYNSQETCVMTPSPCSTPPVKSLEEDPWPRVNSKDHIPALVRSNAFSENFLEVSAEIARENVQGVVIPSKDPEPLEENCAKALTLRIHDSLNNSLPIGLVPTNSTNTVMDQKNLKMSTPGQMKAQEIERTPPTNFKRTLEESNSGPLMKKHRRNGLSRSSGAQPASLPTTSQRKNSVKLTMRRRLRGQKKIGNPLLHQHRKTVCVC

SMILES	Potency	activity change, negative = inhibition
Cc1coc2ccccc2c1=O	inactive	
CN1Cc2cc(C(=O)N3CCC(C4CCNCC4)CC3)ccc2NC(CC(=O)O)C1=O (stereo not given)	inactive	
COc1cc(/C=C/C(N)=O)cc(OC)c1OC	inactive	
CNC[C@H](O)[C@@H](O)[C@H](O)[C@H](O)CO	inactive	
CC1CN(c2cc3c(cc2F)c(=O)c(C(=O)O)cn3-c2ccc(F)cc2F)CCN1 (stereo not given)		-2.72% [at 6.17 µM]
CCCC(=O)O[C@]1(C(=O)COC(=O)CC)CC[C@H]2[C@@H]3CCC4=CC(=O)CC[C@]4(C)[C@H]3[C@@H](O)C[C@@]21C	inactive	
O=C(Nc1ccc(Cl)cc1)Nc1ccc(Cl)c(Cl)c1	inactive	
COc1c(N2C[C@@H]3CCCN[C@@H]3C2)c(F)cc2c(=O)c(C(=O)O)cn(C3CC3)c12	inactive	
O=C(Oc1ccccc1)c1cccc(C(=O)Oc2ccccc2)c1	inactive	
Cc1cc(OCCOCC[N+](C)(C)Cc2ccccc2)ccc1C(C)(C)CC(C)(C)C	inactive	
COCCc1ccc(OCC2CO2)cc1 (stereo not given)	inactive	
Cc1ccc2c(Cl)cc(Cl)c(O)c2n1	inactive	
CCCCCCCCCCCCCCCC[n+]1ccccc1	inactive	
CC(C)NCCCC1(C(N)=O)c2ccccc2-c2ccccc21	inactive	
NS(=O)(=O)c1cc(C(=O)NN2C[C@H]3[C@H]4CCC(C4)[C@H]3C2)ccc1Cl	inactive	
O=C(c1cc(O)c(O)c(O)c1)c1ccc(O)c(O)c1O	inactive	
CCC1=C[C@@H]2CN(C1)Cc1c([nH]c3ccccc13)[C@@](C(=O)OC)(c1cc3c(cc1OC)N(C)[C@H]1[C@@](O)(C(=O)OC)[C@H](OC(C)=O)[C@]4(CC)C=CCN5CC[C@]31[C@@H]54)C2	inactive	
O=C(CCCl)NCCc1ccccc1	inactive	

SMILES	Potency	activity change, negative = inhibition
Cc1nc(N)nc(N)c1-c1ccc(Cl)c(Cl)c1	inactive	
CC(NCCC(c1ccccc1)c1ccccc1)c1ccccc1 (stereo not given)	inactive	
OCCCc1ccccc1	inactive	
[O-][n+]1cccc(/C(Cl)=N/OC[C@@H](O)CN2CCCCC2)c1	inactive	
Nc1ccc(O)cc1	inactive	
O=C(OCC(O)CO)c1ccccc1Nc1ccnc2c(C(F)(F)F)cccc12 (stereo not given)	inactive	
O=C(O)Cc1ccc(OCCNC[C@H](O)c2ccccc2)cc1	inactive	
Cc1c(N)cccc1C(F)(F)F	inactive	
CCN(CC)CC(=O)OCC(=O)[C@@]1(O)CC[C@H]2[C@@H]3CCC4=CC(=O)CC[C@]4(C)[C@H]3[C@@H](O)C[C@@]21C	inactive	
Cc1ccc(C(=O)Oc2ccc(C(O)CNC(C)(C)C)cc2OC(=O)c2ccc(C)cc2)cc1 (stereo not given)	inactive	
N#Cc1cc(NC(=O)C(=O)O)c(Cl)c(NC(=O)C(=O)O)c1	inactive	
O=C1Nc2ccccc2C1(c1ccc(O)cc1)c1ccc(O)cc1	inactive	
C[C@H]1C[C@@H]2[C@H]([C@@H](O)C[C@@]3(C)[C@H]2CC[C@]3(O)C(=O)CO)[C@@]2(C)C=CC(=O)C=C12	inactive	
OC1(c2ccccc2)CCNCC1	inactive	
CCCCCCCCCCCC[N+](C)(C)Cc1ccccc1	inactive	
CO[C@@H]1[C@@H](O[C@@H]2O[C@H](C)[C@@H](O[C@H]3C[C@@](C)(O)[C@@H](O)[C@H](C)O3)[C@H](N(C)C)[C@H]2O)[C@@H](CC=O)C[C@@H](C)[C@@H](O[C@@H]2CC[C@H](N(C)C)[C@@H](C)O2)/C=C/C=C/C[C@@H](C)OC(=O)C[C@H]1OC(C)=O	inactive	
CC(=O)[C@@]1(O)CC[C@H]2[C@@H]3C[C@H](C)C4=CC(=O)CC[C@]4(C)[C@H]3CC[C@@]21C	inactive	
